Screens (PubChem BioAssay)
Most compounds without a hit are left out; they make up all but 1.7% or so of the library.
H9c2 TAG inh: inhibitors of triacylglycerol accumulation; H9c2 cells, Nile Red lipid (TAG) fluorescence; cells loaded with 200 µM oleic acid; inhibition, % at 12.5 µM; 230,000 compounds, 0.66% hits; AID 651582;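 active means pattern-corrected inhibition of lipid staining of at least 50% with the nuclear-stain viability signal not falling by more than 50%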;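 further: 0% = DMSO wells and 100% = triacsin C control wells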
MIN6 prolif: MIN6 beta-cell proliferation induction; MIN6 cells proliferation, ATPlite luminescence, 48 h; cells starved in 0.2% serum; 100% = growth in 10% serum; proliferation, % at 10 µM; 330,000 compounds, 0.29% hits; AID 2380;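 active means compounds whose signal lies at least 3.5 SD above the mean of all wells on their plate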;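 further: 0% = DMSO-treated cells in low-serum medium and 100% = 10% serum control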
CHT PAM: allosterically activates the human high affinity choline transporter | Q9GZV3 | CHT-expressing cells, membrane potential dye, choline EC20; hits give high values; LV-AA mutant CHT in HEK293 cells | B-score at 10 µM | 310,000 compounds, 0.49% hits;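 active means initial fluorescence not abnormally high and integrated response B-score, plate-corrected, over 3 SD above library mean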
Target sequence (Q9GZV3 whole entry, looked up): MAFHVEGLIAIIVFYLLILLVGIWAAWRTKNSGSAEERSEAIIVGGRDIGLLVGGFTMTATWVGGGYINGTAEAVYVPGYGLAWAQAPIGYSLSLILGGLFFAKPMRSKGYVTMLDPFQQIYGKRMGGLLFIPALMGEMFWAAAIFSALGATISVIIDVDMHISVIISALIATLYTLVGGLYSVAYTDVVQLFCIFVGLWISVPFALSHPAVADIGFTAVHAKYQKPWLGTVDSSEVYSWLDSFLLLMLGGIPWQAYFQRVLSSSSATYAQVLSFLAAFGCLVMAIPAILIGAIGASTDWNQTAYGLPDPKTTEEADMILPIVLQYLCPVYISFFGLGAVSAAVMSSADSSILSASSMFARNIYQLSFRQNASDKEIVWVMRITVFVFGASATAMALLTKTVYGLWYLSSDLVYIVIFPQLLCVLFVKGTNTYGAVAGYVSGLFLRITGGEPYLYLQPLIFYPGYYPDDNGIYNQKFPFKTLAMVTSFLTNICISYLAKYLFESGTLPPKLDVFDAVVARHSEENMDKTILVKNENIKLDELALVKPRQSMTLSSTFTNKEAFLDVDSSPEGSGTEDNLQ
CHT inh: inhibits the human high affinity choline transporter. Q9GZV3. CHT-expressing cells, membrane potential dye, choline response; hits give low values. B-score at 10 µM. 310,000 compounds, 0.86% hits. AID 488975;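 active means B-score over 3 SD under the library average, and starting fluorescence ratio not unusually high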;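 further: choline stimulus applied at its EC90 after an EC20 pre-addition; B-score computed on integrated fluorescence ratio after choline addition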
CHT activ conf: human CHT activation, confirmatory screen; 2,500 compounds, 91% hits; activation, % at 10 µM; CHT-expressing cells, membrane potential dye fluorescence (FDSS); % of choline EC20–EC90 response window; HEK293 expressing CHT LV-AA mutant; choline added at its EC20; shares compounds with CHT PAM;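 active means primary screen active, with duplicate mean activation above negative control mean plus 3 SD, cut at about 11% in these data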
HEK293 MP dye: counter-screen for CHT activators: effect in parental HEK293 cells; shares compounds with CHT PAM; ratio readout change at 10 µM, hits read low; membrane potential dye fluorescence (FDSS); measured after EC20 choline addition; AID 623908; 2,500 compounds, 62% hits;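 active means duplicate-averaged ratio beyond 3 SD from buffer wells, up or down, though filed actives are nearly all decreases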
The depositor's hits bear a star; i = inactive; . = no result shown.

SMILES	H9c2 TAG inh	MIN6 prolif	CHT PAM	CHT inh	CHT activ conf	HEK293 MP dye
Cc1nn(C)cc1/C=N/NC(=O)c1ccc2c(c1)OCO2	0	2	i	i	.	.
Cc1cccn2c(=O)c3cc(C(=O)NC4CCCC4)c(=N)n(CCc4ccccc4)c3nc12	.	-6	i	i	10	-29*
COc1ccccc1NS(=O)(=O)c1cc(N2Cc3ccccc3C2=N)ccc1N1CCOCC1	26	-4	i	i	37*	-45*
Cc1ccc(-c2cc3cccc[n+]3cc2-c2ccc(C)cc2)cc1	.	-5	8.2*	i	63*	-39*
O=C(CC1C=Cc2ccccc2N1C(=O)c1ccccc1)c1ccccc1 (centres undefined)	.	-3	10*	i	26*	i
O=C(c1cccc(C(F)(F)F)c1)C1CCCN(Cc2cccn2-c2ccccn2)C1 (centres undefined)	-14	-5	12*	i	-5	i
CC(C)C[C@H]1CN=C(Nc2ccccc2)N1CC1CCC(C(C)(C)C)CC1 (some centres undefined)	59*	-8	29*	i	59*	i
Cn1c(=S)[nH]c(=O)c2ncc(=O)[nH]c21	.	-2	i	i	.	.
CC(C)n1cc(C(=O)NC2CC(C)(C)Cc3c2cnn3-c2ccccc2)cn1 (centres undefined)	.	-1	i	i	.	.
CC1=NN(c2ccccc2)C(=O)C1=Cc1ccccc1	4	.	.	.	.	.
COc1ccc(CCn2c(=N)c(C(=O)NC3CCCCC3)cc3c(=O)n4ccccc4nc32)cc1	.	-7	i	i	43*	-48*
CNc1cc(C(=O)Nc2cccc(OCc3ccccc3)c2)ncn1	-11	.	.	.	.	.
Cc1onc(-c2ccccc2)c1C(=O)NNC(=O)c1ccccc1	1	-4	.	.	.	.
COC(=O)c1ccc(CSc2nc3ccc(C)cc3[nH]2)o1	7	-2	i	i	.	.
c1cn(-c2ccc(-c3ccnc4ncnn34)cc2)cn1	10	0	8.5*	i	41*	-40*
CCC1(c2ccccc2)NC(=O)N(CC(=O)N(CC(=O)Nc2ccccc2C(F)(F)F)Cc2ccco2)C1=O (centres undefined)	0	1	i	i	.	.
OCC1OC(n2ccc3c(NO)ncnc32)C(O)C1O (centres undefined)	130	.	.	.	.	.
COCCNC(=O)C(c1ccc(O)cc1)N(Cc1ccccc1)C(=O)CCC(=O)Nc1ccccn1 (centres undefined)	.	1	i	i	.	.
C[C@H](NC(=O)c1ccc(Cl)cc1)C(=O)NNC(=O)c1cccs1	29	1	.	.	.	.
COc1cc(C(=O)NCC2(N(C)C)CCCCC2)ccc1OCc1ccccc1	.	-1	i	i	.	.
CN(C)C(=O)c1ccccc1NC(=O)Cc1cccc2ccccc12	-5	-2	i	i	.	.
Cn1c(=O)c2c(nc(SCCN3CCOCC3)n2C)n(C)c1=O	-8	0	i	i	51*	-51*
COc1ccc(OC)c(C(c2nnnn2Cc2ccccc2)N2CCN(C3CCCCC3)CC2)c1 (centres undefined)	27	-2	i	i	10*	i
Nc1nc(N2CCN(c3ccccn3)CC2)nc2ccccc12	.	-1	i	i	26*	-42*
Cc1nn(C)cc1S(=O)(=O)NCc1ccccc1Cl	17	-2	i	i	.	.
SMILES	H9c2 TAG inh	MIN6 prolif	CHT PAM	CHT inh	CHT activ conf	HEK293 MP dye
O=C(CN(C(=O)CNC(=O)c1ccco1)c1ccc(Cl)c(Cl)c1)NC1CCCCC1	5	0	6.9*	i	39*	i
Cc1cc(N2CCCC2)nc2ccccc12	3	2	i	i	48*	-58*
c1ccc(-c2nc(N3CCOCC3)c3ccccc3n2)nc1	8	-2	10*	i	69*	-83*
CCOC(=O)N1CCC(NC(=O)c2cc3c(-c4ccc(OC)c(OC)c4)nn(C)c3s2)CC1	21	0	i	i	.	.
CN[C@H]1C[C@H]2c3[nH]c4ccc(-c5ccc(OC)cc5)cc4c3CCN2C(=O)[C@H]1[C@H](C)O	22	.	.	.	.	.
COc1ccc(C(=O)NCCc2nnc3ccc(SCC(=O)Nc4ccccc4F)nn23)cc1	-4	1	i	i	.	.
Cc1cc(C)n2nc(C(=O)N/N=C/c3cn(C)nc3C)nc2n1	2	1	i	i	48*	-30*
COc1ccc(-n2c(-c3ccc(Br)cc3)c[n+]3c2CCCCC3)cc1	.	-6	11*	i	62*	i
CCN1CCN(c2nc3c(C)cccn3c(=O)c2/C=C(\C#N)C(=O)NC)CC1	.	-1	9.1*	i	47*	-45*
N#Cc1ccccc1Sc1ccccc1C(=O)OCC(N)=O	13	-1	i	i	.	.
C[N+](C)(C)CC(=O)N1CCN(c2ccc3ccccc3n2)CC1	.	-1	8.7*	i	79*	-63*
C[n+]1c2n(c3ccccc31)N=C(c1ccc(-c3ccccc3)cc1)CS2	1	-6	7.9*	i	40*	-35*
O=C(Cn1c(=O)c2ccccc2n(CC(=O)N2CCCCC2)c1=O)N1CCCCC1	-2	3	i	i	.	.
O=C(CN1C(=O)CCC1=O)Nc1nc(-c2nc3ccccc3s2)cs1	5	2	i	i	18*	i
CCOCCCNC(=O)c1ccc(N2CCCC2)c(NS(=O)(=O)c2ccc(C)cc2)c1	13	4	i	i	.	.
CCCCCn1c(SCCN2CCOCC2)nc2c1c(=O)[nH]c(=O)n2C	-33	0	i	i	39*	-37*
COc1ccc(Br)cc1/C=C\C(=O)NCc1cccnc1	17	2	i	i	.	.
Cc1ccccc1/C=C/c1cccc[n+]1C	.	-3	i	i	45*	-55*
C=CCn1cc(C(=O)OCC)c(=O)c2cc(F)c(F)cc21	5	0	7*	i	48*	-56*
COc1ccc(C)cc1Nc1c2c(nc3ccccc13)CCC2	.	-4	6.8*	i	36*	-27*
CNC(=O)/C(C#N)=C/c1c(N2CCN(C)CC2)nc2c(C)cccn2c1=O	.	3	i	i	58*	-56*
CCN1CCN(c2nc3c(C)cccn3c(=O)c2/C=C(\C#N)C(=O)NCCCOC)CC1	.	0	7.5*	i	50*	-60*
Cc1ccc2ncnc(NCCCN3CCOCC3)c2c1	.	-1	i	i	.	.
COC(=O)CSc1cc(C)nc2ccc(OC)cc12	-16	0	i	i	44*	-50*
Cc1ccccc1NC(=O)Cn1nnc(C(=O)NCc2ccco2)c1N	.	-2	i	i	.	.
